Assay results as given in PubChem BioAssay AID1159580 (chemical genetic matrix, 2015).
Hit rate of the full screen: of about 5,500 compounds, about 2,000 (36%) were called active. About 18% were inconclusive and are not listed. Rule as the data show it: active = normalized growth mostly below about 0.91 (no sharp cut-off); inconclusive = no clear call, values can overlap the other calls; inactive = mostly above about 0.92. The list shows a part of the results.

Experiment: chemical genetic growth profiling, strain panel (AID 1159580);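 also: tested at 20 µM; growth read once vehicle control cultures reached saturation at 30 °C; 1 = growth at the plate median or of vehicle wells; lower values mean less growth of the strain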
Conditions: growth OD

Measured: normalized growth

CN[C@@H]1[C@@H](O[C@H]2O[C@H](CO)[C@@H](N)[C@H](O)[C@H]2O)O[C@H]2C[C@@H](N)[C@H](O[C@H]3[C@H](O)[C@@H](O)[C@H](N)C[C@@H]3N)O[C@@H]2[C@@H]1O
inactive: S. cerevisiae deletion strains, locus YKL009W, strain mrt4, hits give low values 0.996 | S. cerevisiae deletion strains, locus YKL068W, hits give low values 1.01 | S. cerevisiae deletion strains, locus YKL085W, strain MDH1 (second series), hits give low values 0.982 | S. cerevisiae deletion strains, locus YKL085W, strain MDH1, hits give low values 0.982 | S. cerevisiae deletion strains, locus YKL160W, strain elf1, hits give low values 1.01 | S. cerevisiae deletion strains, locus YKL190W, strain CNB1, hits give low values 1 | S. cerevisiae deletion strains, locus YKR001C, strain vps1, hits give low values 0.989 | S. cerevisiae deletion strains, locus YKR026C, strain gcn3, hits give low values 1 | S. cerevisiae deletion strains, locus YKR091W, strain srl3, hits give low values 1 | S. cerevisiae deletion strains, locus YLL001W, strain dnm1, hits give low values 1.02 | S. cerevisiae deletion strains, locus YLL026W, hits give low values 1.01 | S. cerevisiae deletion strains, locus YLL041C, strain sdh2, hits give low values 0.997 | S. cerevisiae deletion strains, locus YLR027C, strain aat2, hits give low values 1.01 | S. cerevisiae deletion strains, locus YLR039C, strain RIC1, hits give low values 1.07 | S. cerevisiae deletion strains, locus YLR058C, strain SHM2, hits give low values 1.01 | S. cerevisiae deletion strains, locus YLR102C, strain apc9, hits give low values 1.01 | S. cerevisiae deletion strains, locus YLR113W, strain HOG1, hits give low values 0.939 | S. cerevisiae deletion strains, locus YLR221C, strain rsa3, hits give low values 1 | S. cerevisiae deletion strains, locus YLR258W, strain gsy2, hits give low values 1 | S. cerevisiae deletion strains, locus YLR262C, strain YPT6 (second series), hits give low values 1 | S. cerevisiae deletion strains, locus YLR262C, strain YPT6, hits give low values 1.05 | S. cerevisiae deletion strains, locus YLR268W, strain sec22, hits give low values 0.981 | S. cerevisiae deletion strains, locus YLR320W, strain mms22, hits give low values 0.991 | S. cerevisiae deletion strains, locus YLR330W, strain CHS5, hits give low values 1.01 | S. cerevisiae deletion strains, locus YLR342W, strain FKS1 (second series), hits give low values 1.07 | S. cerevisiae deletion strains, locus YLR342W, strain FKS1, hits give low values 1.02 | S. cerevisiae deletion strains, locus YLR357W, strain rsc2, hits give low values 0.996 | S. cerevisiae deletion strains, locus YLR370C, strain arc18, hits give low values 1.01 | S. cerevisiae deletion strains, locus YLR371W, strain rom2, hits give low values 1.01 | S. cerevisiae deletion strains, locus YLR384C, strain iki3, hits give low values 1 | S. cerevisiae deletion strains, locus YLR418C, strain cdc73, hits give low values 0.99 | S. cerevisiae deletion strains, locus YML016C, strain PPZ1, hits give low values 1 | S. cerevisiae deletion strains, locus YML032C, strain rad52, hits give low values 1.01 | S. cerevisiae deletion strains, locus YML120C, strain ndi1, hits give low values 1 | S. cerevisiae deletion strains, locus YML124C, strain tub3, hits give low values 0.995 | S. cerevisiae deletion strains, locus YMR058W, strain fet3, hits give low values 1.02 | S. cerevisiae deletion strains, locus YMR078C, strain ctf18, hits give low values 1.02 | S. cerevisiae deletion strains, locus YMR125W, strain sto1, hits give low values 0.988 | S. cerevisiae deletion strains, locus YMR129W, hits give low values 0.986 | S. cerevisiae deletion strains, locus YMR205C, strain PFK2, hits give low values 1.02 | S. cerevisiae deletion strains, locus YMR223W, strain ubp8, hits give low values 0.913 | S. cerevisiae deletion strains, locus YMR231W, strain pep5, hits give low values 1.01 | S. cerevisiae deletion strains, locus YMR263W, strain SAP30, hits give low values 0.991 | S. cerevisiae deletion strains, locus YMR307W, strain GAS1, hits give low values 1.03 | S. cerevisiae deletion strains, locus YNL067W, strain RPL9B, hits give low values 0.988 | S. cerevisiae deletion strains, locus YNL071W, strain lat1, hits give low values 0.995 | S. cerevisiae deletion strains, locus YNL128W, strain TEP1, hits give low values 1.03 | S. cerevisiae deletion strains, locus YNL153C, strain GIM3, hits give low values 0.98 | S. cerevisiae deletion strains, locus YNL183C, strain NPR1, hits give low values 0.916 | S. cerevisiae deletion strains, locus YNL209W, strain ssb2, hits give low values 0.996 | S. cerevisiae deletion strains, locus YNL233W, strain BNI4, hits give low values 1 | S. cerevisiae deletion strains, locus YNL248C, strain rpa49, hits give low values 0.999 | S. cerevisiae deletion strains, locus YNL250W, strain rad50, hits give low values 1.01 | S. cerevisiae deletion strains, locus YNL271C, strain bni1, hits give low values 0.997 | S. cerevisiae deletion strains, locus YNL298W, strain CLA4, hits give low values 1.01 | S. cerevisiae deletion strains, locus YNL307C, strain MCK1, hits give low values 1.02 | S. cerevisiae deletion strains, locus YNL322C, strain KRE1 (second series), hits give low values 1 | S. cerevisiae deletion strains, locus YNL322C, strain KRE1, hits give low values 1.01 | S. cerevisiae deletion strains, locus YNR049C, strain mso1, hits give low values 0.999 | S. cerevisiae deletion strains, locus YNR052C, strain pop2, hits give low values 0.996 | S. cerevisiae deletion strains, locus YOL006C, strain TOP1, hits give low values 1 | S. cerevisiae deletion strains, locus YOL012C, strain htz1 0.612 | S. cerevisiae deletion strains, locus YOL147C, strain pex11, hits give low values 1 | S. cerevisiae deletion strains, locus YOR001W, strain rrp6, hits give low values 1 | S. cerevisiae deletion strains, locus YOR061W, strain CKA2, hits give low values 1.01 | S. cerevisiae deletion strains, locus YOR069W, strain VPS5, hits give low values 1 | S. cerevisiae deletion strains, locus YOR070C, strain gyp1, hits give low values 1 | S. cerevisiae deletion strains, locus YOR080W, strain dia2, hits give low values 1.01 | S. cerevisiae deletion strains, locus YOR083W, strain WHI5, hits give low values 1.01 | S. cerevisiae deletion strains, locus YOR106W, strain vam3, hits give low values 1.01 | S. cerevisiae deletion strains, locus YOR136W, strain idh2, hits give low values 1.01 | S. cerevisiae deletion strains, locus YOR144C, strain elg1, hits give low values 1 | S. cerevisiae deletion strains, locus YOR184W, strain ser1, hits give low values 1.03 | S. cerevisiae deletion strains, locus YOR231W, strain MKK1, hits give low values 0.951 | S. cerevisiae deletion strains, locus YOR265W, strain rbl2, hits give low values 1.01 | S. cerevisiae deletion strains, locus YOR270C, strain vph1, hits give low values 1.2 | S. cerevisiae deletion strains, locus YOR290C, strain snf2, hits give low values 0.991 | S. cerevisiae deletion strains, locus YOR316C, strain cot1, hits give low values 1.01 | S. cerevisiae deletion strains, locus YPL051W, strain arl3, hits give low values 1.02 | S. cerevisiae deletion strains, locus YPL055C, strain LGE1, hits give low values 0.984 | S. cerevisiae deletion strains, locus YPL078C, strain atp4, hits give low values 1.03 | S. cerevisiae deletion strains, locus YPL106C, strain sse1, hits give low values 0.975 | S. cerevisiae deletion strains, locus YPL240C, strain hsp82, hits give low values 0.995 | S. cerevisiae deletion strains, locus YPL241C, strain CIN2, hits give low values 1 | S. cerevisiae deletion strains, locus YPL256C, strain CLN2, hits give low values 1.02 | S. cerevisiae deletion strains, locus YPR119W, strain clb2, hits give low values 1.01 | S. cerevisiae deletion strains, locus YPR141C, strain kar3, hits give low values 1 | S. cerevisiae deletion strains, locus YPR163C, strain tif3, hits give low values 1 | S. cerevisiae deletion strains, locus YPR167C, strain met16, hits give low values 0.991 | S. cerevisiae deletion strains, strain wtn01, hits give low values 0.988 | S. cerevisiae strains, strain wild type, hits give low values 1.02
